From the supplement of paper PMC11732987, “Enantioselective OTUD7B fragment discovery through chemoproteomics screening and high-throughput optimisation” (Communications Chemistry, 2025)

How the values were obtained:
Experiment in all cases: log2 ratio of Biotin-Ahx-Ub-VS probe labelling (fragment/DMSO); higher = less target engagement (more negative = stronger competition), active = hit call of the paper (q ≤ 0.05, log2 ratio ≤ -1)
Conditions in all cases: compound concentration: 200 uM; treatment time: 3 h
USP42 = molecular target: T1, USP42 (UniProt Q9H9J4)
T1 sequence (whole entry): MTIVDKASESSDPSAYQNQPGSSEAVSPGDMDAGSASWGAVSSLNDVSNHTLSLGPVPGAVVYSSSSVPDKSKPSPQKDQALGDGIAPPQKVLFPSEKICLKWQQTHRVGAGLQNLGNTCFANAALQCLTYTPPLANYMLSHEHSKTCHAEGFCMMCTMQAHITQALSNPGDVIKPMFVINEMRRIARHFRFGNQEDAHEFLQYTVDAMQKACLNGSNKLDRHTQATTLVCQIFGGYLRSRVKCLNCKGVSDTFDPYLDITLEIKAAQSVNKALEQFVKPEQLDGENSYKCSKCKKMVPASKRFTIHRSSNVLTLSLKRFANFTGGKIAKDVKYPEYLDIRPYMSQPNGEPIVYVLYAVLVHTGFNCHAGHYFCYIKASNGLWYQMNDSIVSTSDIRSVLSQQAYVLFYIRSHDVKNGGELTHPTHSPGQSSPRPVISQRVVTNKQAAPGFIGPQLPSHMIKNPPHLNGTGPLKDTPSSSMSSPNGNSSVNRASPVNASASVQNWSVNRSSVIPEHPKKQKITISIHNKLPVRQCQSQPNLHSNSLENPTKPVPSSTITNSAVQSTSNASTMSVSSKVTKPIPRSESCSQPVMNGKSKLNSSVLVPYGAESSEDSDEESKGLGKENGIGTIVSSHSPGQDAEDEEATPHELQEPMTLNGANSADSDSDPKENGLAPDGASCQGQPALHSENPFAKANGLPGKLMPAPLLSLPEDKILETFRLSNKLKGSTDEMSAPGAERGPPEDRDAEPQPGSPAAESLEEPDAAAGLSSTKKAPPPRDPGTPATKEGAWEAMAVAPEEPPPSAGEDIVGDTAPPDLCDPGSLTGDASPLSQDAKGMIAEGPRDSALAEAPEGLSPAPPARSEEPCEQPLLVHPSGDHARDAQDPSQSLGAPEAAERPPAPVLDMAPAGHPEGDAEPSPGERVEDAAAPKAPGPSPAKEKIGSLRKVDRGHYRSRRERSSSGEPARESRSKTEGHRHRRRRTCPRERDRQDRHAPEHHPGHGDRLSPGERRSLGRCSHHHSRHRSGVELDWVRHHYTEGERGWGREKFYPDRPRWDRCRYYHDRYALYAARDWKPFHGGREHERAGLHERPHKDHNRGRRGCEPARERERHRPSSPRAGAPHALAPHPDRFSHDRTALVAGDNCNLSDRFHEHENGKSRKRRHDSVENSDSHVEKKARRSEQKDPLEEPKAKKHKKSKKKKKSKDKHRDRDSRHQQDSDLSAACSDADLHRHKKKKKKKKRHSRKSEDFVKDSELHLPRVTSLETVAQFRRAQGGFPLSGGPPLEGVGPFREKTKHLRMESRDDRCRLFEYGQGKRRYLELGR
Summary of the method: (§1)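 Using Biotin-Ahx-Ub-VS at 0.5 µM final for 1 h, DUBs were labelled in HEK293T lysate (495 µg per sample) that had first been treated in triplicate with fragment at 200 µM or vehicle for 3 h. NeutrAvidin enrichment, LysC and trypsin digestion and diaPASEF LC-MS/MS followed. Spectronaut label-free quantities were global-median-normalised. Values are average log2 fragment/vehicle ratios by unpaired t-test, using proteins with ≥2 unique peptides.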

USP46 = USP46 (UniProt P62068)
USP46, sequence (P62068 whole entry): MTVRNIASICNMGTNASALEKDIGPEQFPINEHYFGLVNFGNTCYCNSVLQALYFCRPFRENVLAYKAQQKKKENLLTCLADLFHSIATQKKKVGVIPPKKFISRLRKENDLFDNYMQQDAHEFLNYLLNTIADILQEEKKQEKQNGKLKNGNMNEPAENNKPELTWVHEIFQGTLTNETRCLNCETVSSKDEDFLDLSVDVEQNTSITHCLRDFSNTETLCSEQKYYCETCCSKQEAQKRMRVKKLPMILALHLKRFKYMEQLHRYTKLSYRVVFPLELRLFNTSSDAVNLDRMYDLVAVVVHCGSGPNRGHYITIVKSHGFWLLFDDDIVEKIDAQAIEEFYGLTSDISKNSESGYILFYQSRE
Summary of the method: as §1

USP47 = molecular target: T2, USP47 (UniProt Q96K76)
T2 sequence (whole entry): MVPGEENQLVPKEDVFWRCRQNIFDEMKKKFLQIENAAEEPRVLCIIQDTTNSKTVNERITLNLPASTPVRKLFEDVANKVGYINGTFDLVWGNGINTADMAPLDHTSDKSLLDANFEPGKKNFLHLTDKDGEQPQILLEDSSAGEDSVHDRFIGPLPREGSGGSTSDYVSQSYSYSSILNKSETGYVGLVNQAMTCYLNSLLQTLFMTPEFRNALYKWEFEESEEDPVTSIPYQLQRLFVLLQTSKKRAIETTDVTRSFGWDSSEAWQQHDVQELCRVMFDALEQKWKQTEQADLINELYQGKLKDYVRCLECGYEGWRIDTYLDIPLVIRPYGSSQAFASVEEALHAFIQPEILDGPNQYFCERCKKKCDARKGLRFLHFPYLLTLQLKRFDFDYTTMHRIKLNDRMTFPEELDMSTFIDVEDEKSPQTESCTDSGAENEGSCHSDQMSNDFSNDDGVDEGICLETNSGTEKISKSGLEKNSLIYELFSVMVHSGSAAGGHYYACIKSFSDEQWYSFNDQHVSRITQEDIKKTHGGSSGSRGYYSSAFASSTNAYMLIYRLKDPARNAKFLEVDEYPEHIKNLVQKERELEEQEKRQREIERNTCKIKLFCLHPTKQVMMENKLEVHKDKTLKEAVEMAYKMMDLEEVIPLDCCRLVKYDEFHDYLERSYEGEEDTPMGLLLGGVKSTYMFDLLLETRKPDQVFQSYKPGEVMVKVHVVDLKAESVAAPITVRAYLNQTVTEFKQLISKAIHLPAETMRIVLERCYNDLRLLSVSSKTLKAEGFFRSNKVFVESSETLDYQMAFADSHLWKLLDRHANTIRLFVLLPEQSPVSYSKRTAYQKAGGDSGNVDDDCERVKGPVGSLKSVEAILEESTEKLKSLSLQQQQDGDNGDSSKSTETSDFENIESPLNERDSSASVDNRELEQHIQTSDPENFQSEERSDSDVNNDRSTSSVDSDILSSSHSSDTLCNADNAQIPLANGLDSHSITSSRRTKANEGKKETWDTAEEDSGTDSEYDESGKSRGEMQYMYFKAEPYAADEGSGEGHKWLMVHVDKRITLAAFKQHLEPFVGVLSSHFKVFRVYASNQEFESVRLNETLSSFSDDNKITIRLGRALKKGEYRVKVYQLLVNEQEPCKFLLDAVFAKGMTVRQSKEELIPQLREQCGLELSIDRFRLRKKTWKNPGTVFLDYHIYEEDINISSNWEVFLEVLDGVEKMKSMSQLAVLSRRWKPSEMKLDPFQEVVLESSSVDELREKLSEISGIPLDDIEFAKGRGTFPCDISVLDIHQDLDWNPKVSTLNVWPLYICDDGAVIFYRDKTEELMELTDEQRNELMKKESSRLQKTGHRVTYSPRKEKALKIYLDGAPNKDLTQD
Summary of the method: as §1

USP48 = molecular target: T3, USP48 (UniProt Q86UV5)
T3 sequence (whole entry): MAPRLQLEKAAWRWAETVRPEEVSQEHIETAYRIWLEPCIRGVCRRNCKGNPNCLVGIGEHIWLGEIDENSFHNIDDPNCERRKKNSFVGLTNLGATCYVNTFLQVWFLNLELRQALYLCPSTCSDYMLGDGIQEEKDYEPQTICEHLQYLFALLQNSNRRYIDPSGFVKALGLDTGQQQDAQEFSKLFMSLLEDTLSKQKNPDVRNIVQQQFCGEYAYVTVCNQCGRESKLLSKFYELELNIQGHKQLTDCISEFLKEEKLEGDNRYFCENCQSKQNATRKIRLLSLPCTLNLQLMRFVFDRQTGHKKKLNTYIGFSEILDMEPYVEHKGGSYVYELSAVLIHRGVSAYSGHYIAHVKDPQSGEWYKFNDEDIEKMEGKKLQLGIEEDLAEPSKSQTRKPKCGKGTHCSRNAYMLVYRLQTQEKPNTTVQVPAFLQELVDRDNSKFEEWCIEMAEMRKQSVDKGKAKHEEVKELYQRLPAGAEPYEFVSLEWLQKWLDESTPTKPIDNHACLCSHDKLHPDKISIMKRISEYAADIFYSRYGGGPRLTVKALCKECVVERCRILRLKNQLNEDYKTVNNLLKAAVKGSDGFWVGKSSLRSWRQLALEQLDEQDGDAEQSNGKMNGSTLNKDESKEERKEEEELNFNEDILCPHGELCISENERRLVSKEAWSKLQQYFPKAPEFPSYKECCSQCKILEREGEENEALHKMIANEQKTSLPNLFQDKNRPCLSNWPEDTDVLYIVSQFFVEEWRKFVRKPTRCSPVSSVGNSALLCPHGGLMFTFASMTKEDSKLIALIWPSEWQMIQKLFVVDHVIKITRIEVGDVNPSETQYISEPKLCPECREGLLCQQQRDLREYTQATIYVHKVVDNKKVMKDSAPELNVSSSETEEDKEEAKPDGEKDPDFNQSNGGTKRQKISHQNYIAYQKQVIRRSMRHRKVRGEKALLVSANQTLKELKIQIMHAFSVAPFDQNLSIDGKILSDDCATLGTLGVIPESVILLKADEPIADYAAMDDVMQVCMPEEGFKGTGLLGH
Summary of the method: as §1

USP5 = molecular target: T4, USP5 (UniProt P45974)
T4 sequence (whole entry): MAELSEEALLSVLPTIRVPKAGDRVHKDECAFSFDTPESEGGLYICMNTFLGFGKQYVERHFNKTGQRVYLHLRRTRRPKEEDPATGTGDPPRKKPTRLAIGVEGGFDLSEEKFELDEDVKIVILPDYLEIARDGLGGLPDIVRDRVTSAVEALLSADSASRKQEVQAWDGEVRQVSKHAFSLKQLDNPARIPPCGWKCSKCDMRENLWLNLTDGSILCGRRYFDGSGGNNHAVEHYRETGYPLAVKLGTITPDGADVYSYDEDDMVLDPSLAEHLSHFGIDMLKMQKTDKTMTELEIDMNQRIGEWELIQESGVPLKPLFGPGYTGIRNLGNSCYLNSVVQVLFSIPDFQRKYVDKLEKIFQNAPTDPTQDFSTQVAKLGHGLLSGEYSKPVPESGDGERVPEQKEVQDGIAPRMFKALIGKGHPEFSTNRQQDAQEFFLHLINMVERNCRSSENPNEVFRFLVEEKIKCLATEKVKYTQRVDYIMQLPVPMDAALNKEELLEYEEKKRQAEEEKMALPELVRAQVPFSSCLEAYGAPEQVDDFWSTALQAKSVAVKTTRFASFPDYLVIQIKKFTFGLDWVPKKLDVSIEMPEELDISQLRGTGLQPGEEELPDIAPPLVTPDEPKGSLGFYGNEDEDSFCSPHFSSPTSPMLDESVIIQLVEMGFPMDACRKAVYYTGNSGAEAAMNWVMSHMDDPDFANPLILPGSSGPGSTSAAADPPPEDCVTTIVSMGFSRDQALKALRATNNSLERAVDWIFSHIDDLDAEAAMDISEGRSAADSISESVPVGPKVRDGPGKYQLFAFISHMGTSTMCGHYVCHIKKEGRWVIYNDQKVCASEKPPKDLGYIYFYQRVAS
Summary of the method: as §1

USP54 = USP54 (UniProt Q70EL1)
USP54, sequence (Q70EL1 whole entry): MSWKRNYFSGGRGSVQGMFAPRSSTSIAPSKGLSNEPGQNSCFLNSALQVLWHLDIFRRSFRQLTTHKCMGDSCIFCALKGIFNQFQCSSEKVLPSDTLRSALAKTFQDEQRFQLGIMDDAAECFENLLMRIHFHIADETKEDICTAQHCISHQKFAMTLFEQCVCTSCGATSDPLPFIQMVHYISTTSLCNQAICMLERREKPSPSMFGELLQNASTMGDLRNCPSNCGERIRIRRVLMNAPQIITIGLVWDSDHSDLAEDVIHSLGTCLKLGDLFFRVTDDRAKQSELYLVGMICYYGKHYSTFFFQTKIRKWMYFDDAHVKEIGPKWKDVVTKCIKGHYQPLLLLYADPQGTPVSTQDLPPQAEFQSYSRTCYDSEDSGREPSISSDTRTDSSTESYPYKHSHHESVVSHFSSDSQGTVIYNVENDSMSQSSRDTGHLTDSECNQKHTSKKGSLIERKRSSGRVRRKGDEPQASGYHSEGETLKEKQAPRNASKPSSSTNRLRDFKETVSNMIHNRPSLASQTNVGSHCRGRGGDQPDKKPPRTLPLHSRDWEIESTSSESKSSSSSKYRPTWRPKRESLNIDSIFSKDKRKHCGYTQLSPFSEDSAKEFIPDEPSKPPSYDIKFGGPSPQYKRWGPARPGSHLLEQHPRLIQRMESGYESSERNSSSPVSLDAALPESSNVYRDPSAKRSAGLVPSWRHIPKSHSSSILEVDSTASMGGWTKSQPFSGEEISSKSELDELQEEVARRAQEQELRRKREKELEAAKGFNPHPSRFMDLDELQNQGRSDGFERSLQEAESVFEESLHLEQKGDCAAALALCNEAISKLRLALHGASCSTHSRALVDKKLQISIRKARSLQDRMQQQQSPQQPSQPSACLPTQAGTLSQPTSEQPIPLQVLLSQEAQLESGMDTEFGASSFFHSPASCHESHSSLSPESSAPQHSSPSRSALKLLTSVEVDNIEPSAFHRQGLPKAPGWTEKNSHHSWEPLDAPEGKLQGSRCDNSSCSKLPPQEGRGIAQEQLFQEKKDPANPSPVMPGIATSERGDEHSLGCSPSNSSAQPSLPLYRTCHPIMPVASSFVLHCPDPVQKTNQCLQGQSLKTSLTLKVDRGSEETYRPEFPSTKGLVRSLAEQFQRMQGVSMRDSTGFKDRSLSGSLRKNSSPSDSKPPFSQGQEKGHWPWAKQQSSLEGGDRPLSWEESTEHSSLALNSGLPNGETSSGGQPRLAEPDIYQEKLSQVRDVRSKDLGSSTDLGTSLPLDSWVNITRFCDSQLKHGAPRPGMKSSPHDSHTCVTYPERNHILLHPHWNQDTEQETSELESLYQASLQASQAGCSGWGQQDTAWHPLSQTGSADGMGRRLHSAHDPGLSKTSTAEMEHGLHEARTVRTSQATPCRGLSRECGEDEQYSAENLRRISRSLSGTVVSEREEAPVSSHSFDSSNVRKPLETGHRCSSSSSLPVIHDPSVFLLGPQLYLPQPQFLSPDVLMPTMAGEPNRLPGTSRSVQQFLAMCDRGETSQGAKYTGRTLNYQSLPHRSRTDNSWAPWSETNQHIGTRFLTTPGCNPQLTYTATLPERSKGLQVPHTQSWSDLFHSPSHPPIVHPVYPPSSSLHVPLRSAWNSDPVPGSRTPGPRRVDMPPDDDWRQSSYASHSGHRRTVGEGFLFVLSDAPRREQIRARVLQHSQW
Summary of the method: as §1

USP7 = USP7 (UniProt Q93009)
USP7, sequence (Q93009 whole entry, looked up): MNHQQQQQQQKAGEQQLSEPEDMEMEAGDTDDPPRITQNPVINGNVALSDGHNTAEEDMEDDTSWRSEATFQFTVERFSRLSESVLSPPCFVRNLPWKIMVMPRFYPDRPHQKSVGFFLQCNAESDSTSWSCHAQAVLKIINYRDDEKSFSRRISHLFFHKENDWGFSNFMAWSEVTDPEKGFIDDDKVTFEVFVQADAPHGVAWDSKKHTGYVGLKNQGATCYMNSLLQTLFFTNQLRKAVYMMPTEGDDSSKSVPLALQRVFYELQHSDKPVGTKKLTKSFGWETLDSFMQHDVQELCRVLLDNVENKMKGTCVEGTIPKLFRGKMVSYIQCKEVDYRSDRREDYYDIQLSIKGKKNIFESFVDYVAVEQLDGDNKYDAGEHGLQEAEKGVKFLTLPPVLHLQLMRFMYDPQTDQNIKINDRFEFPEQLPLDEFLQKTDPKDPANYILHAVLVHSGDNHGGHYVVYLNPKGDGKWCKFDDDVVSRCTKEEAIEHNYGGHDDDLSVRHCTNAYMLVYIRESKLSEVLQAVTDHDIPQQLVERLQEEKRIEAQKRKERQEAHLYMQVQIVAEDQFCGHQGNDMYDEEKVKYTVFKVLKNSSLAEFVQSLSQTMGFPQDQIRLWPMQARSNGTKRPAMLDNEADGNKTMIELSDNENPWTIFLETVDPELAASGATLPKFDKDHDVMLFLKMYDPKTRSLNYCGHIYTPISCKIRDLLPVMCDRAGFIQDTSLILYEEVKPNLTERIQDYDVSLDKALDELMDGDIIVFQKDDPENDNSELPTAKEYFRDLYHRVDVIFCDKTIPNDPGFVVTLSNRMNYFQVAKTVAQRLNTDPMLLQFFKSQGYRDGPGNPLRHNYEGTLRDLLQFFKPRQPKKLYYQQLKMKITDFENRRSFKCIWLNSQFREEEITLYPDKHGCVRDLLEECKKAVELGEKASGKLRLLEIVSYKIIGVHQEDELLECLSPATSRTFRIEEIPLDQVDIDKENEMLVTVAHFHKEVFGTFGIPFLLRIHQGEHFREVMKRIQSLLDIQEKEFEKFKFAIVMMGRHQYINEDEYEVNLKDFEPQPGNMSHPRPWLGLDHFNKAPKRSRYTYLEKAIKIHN
Summary of the method: as §1

USP8 = molecular target: T5, USP8 (UniProt P40818)
T5 sequence (whole entry): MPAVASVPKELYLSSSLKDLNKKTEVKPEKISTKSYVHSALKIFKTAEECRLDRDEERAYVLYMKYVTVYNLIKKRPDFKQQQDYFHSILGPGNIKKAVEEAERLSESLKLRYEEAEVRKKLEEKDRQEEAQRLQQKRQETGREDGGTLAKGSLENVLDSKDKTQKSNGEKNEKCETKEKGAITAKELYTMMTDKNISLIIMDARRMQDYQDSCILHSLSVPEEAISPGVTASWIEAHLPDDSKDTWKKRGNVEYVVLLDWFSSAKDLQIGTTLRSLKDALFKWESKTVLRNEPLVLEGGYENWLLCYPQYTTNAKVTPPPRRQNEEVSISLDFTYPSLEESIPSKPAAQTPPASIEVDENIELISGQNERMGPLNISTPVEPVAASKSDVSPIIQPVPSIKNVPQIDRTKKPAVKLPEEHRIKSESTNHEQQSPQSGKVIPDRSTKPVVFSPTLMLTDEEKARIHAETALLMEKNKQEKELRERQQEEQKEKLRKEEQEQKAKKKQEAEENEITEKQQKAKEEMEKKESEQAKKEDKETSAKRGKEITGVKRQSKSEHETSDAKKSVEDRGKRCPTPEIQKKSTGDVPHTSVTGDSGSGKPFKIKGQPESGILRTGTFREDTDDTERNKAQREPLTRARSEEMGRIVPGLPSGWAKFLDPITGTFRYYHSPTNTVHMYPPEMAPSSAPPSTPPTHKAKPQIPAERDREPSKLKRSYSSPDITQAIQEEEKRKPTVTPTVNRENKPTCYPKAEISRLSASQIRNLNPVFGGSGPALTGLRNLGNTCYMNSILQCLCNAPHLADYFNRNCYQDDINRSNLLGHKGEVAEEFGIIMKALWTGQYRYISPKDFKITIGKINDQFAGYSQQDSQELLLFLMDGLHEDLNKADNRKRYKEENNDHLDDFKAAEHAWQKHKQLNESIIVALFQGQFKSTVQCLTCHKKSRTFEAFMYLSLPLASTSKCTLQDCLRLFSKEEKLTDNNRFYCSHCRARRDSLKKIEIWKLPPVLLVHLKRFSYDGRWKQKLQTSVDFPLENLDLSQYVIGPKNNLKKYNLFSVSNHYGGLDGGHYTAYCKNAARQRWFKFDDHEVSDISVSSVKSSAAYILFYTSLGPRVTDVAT
Summary of the method: as §1

Measured: log2 ratio of Biotin-Ahx-Ub-VS probe labelling

O=C(CN1CCN(C(=O)CCl)CC1)Nc1cccc(F)c1
inactive: USP42 -0.241 | USP46 -0.173 | USP47 -0.178 | USP48 -0.419 | USP5 0.215 | USP54 0.835 | USP7 -0.436 | USP8 -0.23
